CYP2C9 act – activators of human CYP2C9 | P11712 | recombinant CYP2C9, luciferin-H conversion, luminescence; hits give high values; factor 1 = untreated enzyme, 0 = blocked | activation factor at 5 µM | 96,000 tested, 1.4% active | AID 1024;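 active means activation factor of 2 or more for CYP2C9 at a 5 µM dose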
CYP2C19 inhib – human CYP2C19 inhibition; P33261; CYP2C19 Supersomes, luciferin-H EGE luminescence, 30 min; inhibition, % at 5 µM; 96,000 tested, 21% active;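 active means CYP2C19 inhibition above a set limit at 5 µM in the primary screen, cut at about 50% in these data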
Target sequence (P33261 whole entry, looked up): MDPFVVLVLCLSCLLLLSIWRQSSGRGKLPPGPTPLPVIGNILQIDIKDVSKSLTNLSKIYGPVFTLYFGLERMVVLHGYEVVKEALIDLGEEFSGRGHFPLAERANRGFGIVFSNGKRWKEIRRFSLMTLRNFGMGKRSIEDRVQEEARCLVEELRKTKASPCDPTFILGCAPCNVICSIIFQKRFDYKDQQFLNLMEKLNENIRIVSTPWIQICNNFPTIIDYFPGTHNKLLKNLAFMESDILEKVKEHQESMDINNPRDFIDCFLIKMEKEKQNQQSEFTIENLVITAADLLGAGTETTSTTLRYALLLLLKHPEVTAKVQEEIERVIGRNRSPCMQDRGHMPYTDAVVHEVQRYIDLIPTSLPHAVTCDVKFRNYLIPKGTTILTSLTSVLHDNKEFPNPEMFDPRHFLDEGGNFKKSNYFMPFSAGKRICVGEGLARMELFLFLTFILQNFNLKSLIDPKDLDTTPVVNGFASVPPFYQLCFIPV
CYP2C9 inhib – inhibitors of human CYP2C9; P11712; CYP2C9 Supersomes, luciferin-H conversion, luminescence; inhibition, % at 5 µM; 96,000 tested, 20% active; AID 777;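 active means blocking of liver enzyme CYP2C9 beyond about 50% at 5 µM, limit read from the data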
CYP2C19 act – cytochrome P450 2C19 (human) activation. P33261. recombinant CYP2C19, luciferin-H EGE luminescence; hits give high values; 0 = fully inhibited enzyme, 1 = untreated enzyme. activation factor at 5 µM. 96,000 tested, under 10 active. AID 1025;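 active means activation factor of at least 2 at 5 µM in the primary screen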
Large screens that a line does not name were inactive. Rows were chosen to be rich in hits. Some 31% of all compounds tested hit in one or more screens of this group.

COc1cc(OC)c(NC(=O)Nc2ccc(OC)c(OC)c2)cc1Cl	none
CC(C)(C)n1ncc2c(=O)n(Cc3c(F)cccc3Cl)cnc21	CYP2C19 inhib 87
Cc1cccc(-n2ccnc2SCC(=O)Nc2nccs2)c1	CYP2C19 inhib 59.9
Cc1cc(C)cc(Oc2nc(C(F)(F)F)nc3ccccc23)c1	none
Nc1nonc1C(=O)NCCNS(=O)(=O)c1ccc(Br)cc1	CYP2C19 inhib 60
FC(F)(F)c1cccc(Cn2nnnc2-c2cccc(C(F)(F)F)c2)c1	CYP2C19 inhib 92, CYP2C9 inhib 54
COC(=O)c1cccc(NC(=O)CN2CCN(c3ccc(OC)cc3)CC2)c1	CYP2C19 inhib 65, CYP2C9 inhib 86
CCOC(=O)C1=C(C)OC(N)=C(C#N)C1c1ccc(OC)c(C)c1OC (configuration not stated)	CYP2C19 inhib 73, CYP2C9 inhib 55
CCn1c(SCC(=O)N/N=C/C=C\c2ccccc2[N+](=O)[O-])nc2ccccc21	none
COc1ccc(-c2cn(-c3ccc(C)cc3)c(=O)n2CC(=O)Nc2ccc(OC)cc2OC)cc1	none
COc1cccc(-n2c(SCC(=O)NC(C)(C)C)nnc2-c2ccoc2C)c1	CYP2C19 inhib 73
CC1(C)Cc2nc(NCCN3CCOCC3)c(C#N)cc2CO1	none
c1ccc2c(c1)[nH]c1c(N3CCCC3)ncnc12	none
COCCOC(=O)C1=C(C)NC(=O)NC1c1cccs1 (configuration not stated)	none
O=C(CSc1ncnc2c1oc1ccccc12)Nc1cccc(F)c1	CYP2C19 inhib 60.5, CYP2C9 inhib 76.1
COc1cc(Br)c(C(C)NC(=O)c2cccc(Br)c2)cc1OC (configuration not stated)	CYP2C19 inhib 62, CYP2C9 inhib 66
Cc1onc(-c2ccccc2)c1C(=O)Nc1sc2c(c1C(N)=O)CCC2	none
Cc1cccc(NC(=S)NNC(=O)CCn2cc(C)cn2)c1	none
COCCOC(=O)C1=C(C)N=C2SCCC(=O)N2C1c1cccc(Br)c1 (configuration not stated)	none
NC(=O)C1CCN(C(=O)Nc2ccccc2)CC1	none
Cc1nc2ccccc2n1CC(O)Cn1c(C(F)(F)F)nc2ccccc21 (configuration not stated)	CYP2C9 inhib 72
CCCOc1ccc(N2C(=O)CC(N3CCC(c4nncn4CC)CC3)C2=O)cc1 (configuration not stated)	CYP2C9 inhib 64.1
CCOc1ccccc1NC(=O)N1CCC(NC(=O)c2cccc(C)c2)CC1	CYP2C9 act 2.6
COc1ccc2nc(N3CCCC3)[nH]c2c1	none
O=C(NC1CCCCC1)C1CCN(S(=O)(=O)N2CCOCC2)CC1	none
O=C(Nc1nncs1)C1c2ccccc2Oc2ccccc21	CYP2C19 inhib 54
Cn1c(=O)c2c(nc(NCc3ccccc3)n2C)n(C)c1=O	none
COC(=O)c1ccc(OC(=O)c2ccc(OCc3c(C)noc3C)c(OC)c2)cc1	none
CCOc1ccc(C(=O)NC2CCN(C(=O)NCc3ccccc3)CC2)cc1	none
O=C(N/C(=C\c1cccnc1)C(=O)N1CCOCC1)c1cccc(Br)c1	none
O=C(COc1ccc2ccccc2c1)NC1=NCCS1	CYP2C19 inhib 65
O=C(CSc1nc2ccc([N+](=O)[O-])cc2[nH]1)c1ccc2ccccc2c1	CYP2C9 inhib 54.4
COc1ccc(S(=O)(=O)NCc2ccc(C)cc2)cc1	CYP2C19 inhib 99
O=C(C1CCN(S(=O)(=O)c2cccc3cccnc23)CC1)N1CCN(c2ccccc2)CC1	none
NC(=O)c1ccc(NC(=O)CSC2=Nc3ccccc3C3CC=NN23)cc1 (configuration not stated)	none
CO/N=C/NC(=O)C1=NOC(CNc2ncc(C(F)(F)F)cc2Cl)C1 (configuration not stated)	CYP2C19 inhib 74.8
COc1ccc(C(=O)N2CCCC(c3nc(-c4cccs4)no3)C2)cc1OC (configuration not stated)	CYP2C19 inhib 54.6
CCOC(=O)C(C)Sc1nc(C2CC2)cc(C(F)(F)F)c1C#N (configuration not stated)	none
CCn1c(CSCc2ccc(F)cc2)nnc1SCC(=O)NCc1ccccc1	none
COc1ccc2nc(NC(=O)c3cccc(OCc4c(C)noc4C)c3)sc2c1	none
C=CCSc1nc(O)c(CC)c(=O)n1C(C)CC (configuration not stated)	CYP2C19 inhib 63.3
CCOC(=O)c1sc2ncn(C(CC)C(=O)OCC)c(=O)c2c1C (configuration not stated)	CYP2C19 inhib 60, CYP2C9 inhib 83
CCOC(=O)c1c(C)[nH]c(C(=O)CSc2nnc(-c3ccncc3)n2CC)c1C	CYP2C19 inhib 94, CYP2C9 inhib 84
CC(=O)Nc1ccc(S(=O)(=O)NCCc2ccc(S(N)(=O)=O)cc2)cc1	none
O=S(=O)(Nc1ccc(S(=O)(=O)N2CCCCCC2)cc1)c1cccs1	CYP2C9 inhib 91
Cc1ccccc1CN1CCN(C/C=C/c2ccccc2)CC1	none
CCc1nnc(NC(=O)CSc2nc3ccccc3o2)s1	CYP2C9 inhib 58.7
Cc1ccccc1-c1nc(CS(=O)(=O)CC(=O)NCc2ccccc2)c(C)o1	none
CC(=O)Nc1ccc(C(=O)Nc2ccc3c(c2)OCO3)cc1	none
Cn1c(=O)c2c(nc(N3CCCCCC3)n2CC(O)COc2ccccc2)n(C)c1=O (configuration not stated)	none
O=C(CC1CCCCC1)NCc1cn2ccsc2n1	CYP2C9 inhib 52.8
COc1ccc(-c2onc(C)c2-c2ccc(C(=O)OC(C)C)o2)c(O)c1	CYP2C19 inhib 98, CYP2C9 inhib 98
O=C(NNC(=O)C1CC1c1ccccc1)Nc1cccc(Cl)c1 (configuration not stated)	none
COc1cc(NC(=O)CSc2nc3ccccc3cc2Cc2ccccc2)cc(OC)c1	CYP2C19 inhib 82.7, CYP2C9 inhib 64.4
CC(C)Cc1nnc(NC(=O)CCC(=O)N2CCN(c3ccccn3)CC2)s1	none
CSc1nnc2c(n1)OC(C1CC=C(C)CC1)Nc1ccccc1-2 (configuration not stated)	none
CCOc1cc(CNc2ccccc2)cc(Br)c1OCc1ccc(F)cc1	CYP2C9 inhib 51.0
COc1ccc(-c2csc(N(CCCN(C)C)C(=O)c3cccs3)n2)cc1	none
CC(C(N)=O)N1C(=O)c2cccc3cccc1c23 (configuration not stated)	CYP2C9 act 3.2
CCOC(=O)c1ccccc1NC(=O)c1cc2sccc2n1C	CYP2C19 inhib 79, CYP2C9 inhib 62
COc1cc(-c2nnc(SCC(=O)c3ccccc3)o2)cc(OC)c1OC	none
CCCc1nc(SCc2cccnc2)c2c(=O)n(C)c(=O)n(C)c2n1	CYP2C19 inhib 100.3, CYP2C9 inhib 89.5
COc1ccc(S(=O)(=O)N(C)CC(=O)Nc2ccccc2OC)cc1C	CYP2C19 inhib 93
CC1CCN(c2nc3ccc(C(=O)N4CCN(Cc5ccccc5)CC4)cc3s2)CC1	CYP2C19 inhib 60
CCCN(CCC)C(=O)Cn1c2ccccc2c2nc(=O)cc(C)n21	none
COc1ccc(C2NC(=O)NC(O)(C(F)(F)F)C2C(=O)c2ccc(C)cc2)cc1 (configuration not stated)	none
O=C(Nc1ncc(Br)s1)C(Cc1ccccc1)n1cccc1 (configuration not stated)	CYP2C19 inhib 88, CYP2C9 inhib 97
COCc1[nH][nH]c(=O)c1C=Nc1ccc(Oc2ccccc2)cc1	CYP2C19 inhib 66.1
O=C(COc1ccc(Cl)cc1)NCc1nnc(SCC(=O)NCCc2ccccc2)o1	none

Assay outcomes deposited in PubChem BioAssay by Sanford-Burnham Center for Chemical Genomics.
